Experimental data from PubChem BioAssay (EPA / NIEHS).
Some compounds were tested as several samples or in several runs, with calls that do not always agree. Calls of active or inactive are those of the source. Rule for the calls: active = hit-call score of the fitted dose curve at least 0.9, where 1 is the maximum; inactive = score below 0.9.

Test: ATG_TA_CIS: Attagene CIS-FACTORIAL HepG2 Assay for human TA Basal Promoter (AID 2282964)
Conditions: HepG2 Attagene CIS-factorial TA basal promoter reporter; actives raise or lower the signal
Description: ATG_CIS is a cell-based, multiplexed-readout assay that uses HepG2, a human liver cell line, with measurements taken at 24 hours after chemical dosing in a 24-well plate.ATG_TA_CIS is one of 52 assay component(s) measured or calculated from the ATG_CIS assay. It is designed to make measurements of mRNA induction, a form of inducible reporter, as detected with fluorescence intensity signals by Reverse transcription polymerase chain reaction (RT-PCR) and Capillary electrophoresis technology.Data from the assay component ATG_TA_CIS was analyzed into 1 assay endpoint. This assay endpoint, ATG_TA_CIS, was analyzed with bidirectional fitting relative to DMSO as the negative control and baseline of activity. Using a type of inducible reporter, measures of mRNA for gain or loss-of-signal activity can be used to understand the background control at the transcription factor-level as they relate to the gene . Furthermore, this assay endpoint can be referred to as a secondary readout, because this assay has produced multiple assay endpoints where this one serves a background control function. To generalize the intended target to other relatable targets, this assay endpoint is annotated to the background measurement intended target family, where the subfamily is internal marker.
Human liver HepG2 cells are transiently transfected with multiple reporter transcription units (MRTUs) in 6-well plates using FuGene 6 reagent (Roche; 3 ml FuGene/1 mg DNA). The MRTU constructs are regulated by a cis-regulating element (promoter). […] A major difference between the CIS and TRANS system is that in CIS activities of endogenous TFs are measured, whereas the TRANS assay evaluates changes in activities of exogenous, chimeric NR-Gal4 proteins. […] At the end of 24 hour incubation, total RNA was isolated using TriZol reagent (Invitrogen). The isolated RNA is then reverse-transcribed using oligo(dT) primer and Mo-MLV reverse transcriptase (Invitrogen) with DNAse I (Ambion) treatment for 30 min. The one-tenth of the produced cDNA was amplified by PCR using Taq DNA polymerase (Invitrogen) and two reporter sequence-specific primers. The PCR products were fluorescently labeled by primer extension with 6-arboxyfluorescein (6-FAM) 5'-labeled reporter sequence-specific primer (2 min at 95 C, 20 s at 68 C and 10 min at 72 C) and these products were digested with 5U of HpaI (New England Biolabs) for 2h at 37 C. The fragments were purified using Qiaquick PCR columns (Qiagen), analyzed on an ABI 3130xL genetic analyzer (Applied Biosystems) with peak positions identified by using a set of X-rhodamine (ROX)-labeled MapMarker1000 molecular weight standards (BioVentures). The raw capillary electrophoresis data was processed using Attagraph software (Attagene).

Which outcome does the source give for `Cc1ccc(CCl)cc1` here?
Its outcome is “inactive”.

Which outcome does the source give for `O=c1[nH]c2ccccc2n1C1CCN(CCCC(c2ccc(F)cc2)c2ccc(F)cc2)CC1` here?
Its outcome is “inactive”.

Which outcome does the source give for `CC(C)CP(=S)(S)CC(C)C` here?
The outcome was “inactive”.

With `Cc1cc(Cl)ccc1OC(C)C(=O)O` (stereo not given) as the compound, how does the outcome read?
The outcome was “inactive”.

For `CNC(=O)O/N=C/C(C)(C)S(C)(=O)=O`, which outcome is on record?
Its outcome is “inactive”.

For `O=C(O)C1(c2ccc3c(c2)OC[C@H](Cc2ccc(-c4ccccc4)cc2)[C@H]3O)CCCC1`, which outcome is on record?
Its outcome is “inactive”.

Which outcome does the source give for `N#Cc1ccccc1N` here?
Its outcome is “inactive”.

For `CN(N=O)C(N)=O`, which outcome is on record?
Its outcome is “inactive”.

With `O=S(=O)(C(Cl)(Cl)Cl)C(Cl)(Cl)Cl` as the compound, how does the AC50 read?
The AC50 was 16.9 µM (active).

For `FC(F)OCC(F)(F)C(F)(F)F`, which outcome is on record?
Its outcome is “inactive”.

For `OC(Cc1ccccc1Cl)(Cn1cncn1)C1(Cl)CC1` (stereo not given), which outcome is on record?
The outcome was “inactive”.

Which outcome does the source give for `CCOP(=O)(OCC)SCCSCC` here?
Its outcome is “inactive”.

For `CN(CCCC(O)c1cccnc1)N=O` (stereo not given), which outcome is on record?
Its outcome is “inactive”.

With `O=C(N[C@H]1CN2CCC1CC2)c1ccc2c(c1)OCCO2` as the compound, how does the outcome read?
Its outcome is “inactive”.

Which outcome does the source give for `Brc1ccc(Br)cc1` here?
Its outcome is “inactive”.

Which outcome does the source give for `O=[N+]([O-])c1ccc(Cl)c([N+](=O)[O-])c1` here?
The outcome was “inactive”.

For `Cc1ccccc1OP(=O)(Oc1ccccc1)Oc1ccccc1`, which outcome is on record?
Its outcome is “inactive”.

Which outcome does the source give for `O=C(Nc1ccc(Br)cc1)c1cc(Br)cc(Br)c1O` here?
The outcome was “inactive”.

For `O=S1(=O)OC(c2cc(Br)c(O)c(Br)c2)(c2cc(Br)c(O)c(Br)c2)c2ccccc21`, which outcome is on record?
The outcome was “inactive”.

With `CC1CC(=O)O1` (stereo not given) as the compound, how does the outcome read?
Its outcome is “inactive”.

Which outcome does the source give for `Cc1cc(C(F)(C(F)(F)F)C(F)(F)F)ccc1NC(=O)c1cccc(I)c1C(=O)NC(C)(C)CS(C)(=O)=O` here?
The outcome was “inactive”.

With `Nc1nc(N)nc(Cl)n1` as the compound, how does the outcome read?
The outcome was “inactive”.

Which outcome does the source give for `CCCCC(CC)C(=O)Cl` (stereo not given) here?
The outcome was “inactive”.

For `C=CCOC(F)(C(F)(F)F)C(F)(F)F`, which outcome is on record?
The outcome was “inactive”.

Which outcome does the source give for `CCN(N=O)C(N)=O` here?
The outcome was “inactive”.

Which outcome does the source give for `CC[N+](CC)(CC)CC` here?
Its outcome is “inactive”.

Which outcome does the source give for `C#CCOC(=O)/C=C(C)/C=C/CC(C)CCCC(C)C` (stereo not given) here?
The outcome was “inactive”.

With `O=c1oc2ccccc2c(O)c1C(CC(O)c1ccc(-c2ccc(Br)cc2)cc1)c1ccccc1` (stereo not given) as the compound, how does the AC50 read?
The AC50 was 13.7 µM (active).

And the outcome?
Its outcome is “inactive”.

With `CC(C)(c1ccc(O)c(-c2ccccc2)c1)c1ccc(O)c(-c2ccccc2)c1` as the compound, how does the outcome read?
Its outcome is “inactive”.

With `CC(C)C(C)(N)C#N` (stereo not given) as the compound, how does the outcome read?
Its outcome is “inactive”.

With `CCCCN(CCCCO)N=O` as the compound, how does the outcome read?
Its outcome is “inactive”.

With `O=C(CCl)NCO` as the compound, how does the outcome read?
The outcome was “inactive”.

For `C=CC(=O)OCC(COC(=O)C=C)(COC(=O)C=C)COC(=O)C=C`, which outcome is on record?
Its outcome is “inactive”.

Which outcome does the source give for `O=C(O)c1cc(I)cc(I)c1I` here?
Its outcome is “inactive”.

For `Oc1c(Cl)cc(Cl)cc1Cl`, which outcome is on record?
Its outcome is “inactive”.

For `Nc1ccc(N)cc1`, which outcome is on record?
The outcome was “inactive”.

For `N#Cc1cccnc1`, which outcome is on record?
Its outcome is “inactive”.

Which outcome does the source give for `CC(C)CC(C)(c1ccc(O)cc1)c1ccc(O)cc1` here?
Its outcome is “inactive”.

With `Cc1cc(C(C)(C)c2ccc(O)c(C)c2)ccc1O` as the compound, how does the outcome read?
Its outcome is “inactive”.
